Data: the supplement of paper PMC12494721
Structures can show the parent of a compound that is named as a salt.

How the values were obtained:
Conditions in all cases: incubation time: 27 h, anaerobic, 37 °C;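 for the amine columns active = adjusted P below 0.05 in both replicates with a change the same way and a mean fold change under 0.8 or over 1.25; inactive = the rest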
[1] = system: Clostridium sporogenes DSM 1664; assay: growth (OD595) fold change vs plate DMSO controls (fold change (ratio)); higher = more growth
How it was run: (§1)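 Growth is the fold change relative to the median of plate DMSO controls. Readings came from anaerobic mGAM cultures in 96-well plates grown for 27 h at 37 °C and read at 595 nm. They were blank-subtracted, corrected for compound background with 20 µM compound solutions in water, and converted to OD with a calibration factor of 5. Values are means of 2 biological replicates, and fold changes above 1.5 were set to NA.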

Escherichia coli IAI1 [2] = assay: as above
How it was run: as §1

[3] = system: Klebsiella aerogenes DSM 30053; assay: as above
How it was run: as §1

[4] = system: Ruminococcus gnavus DSM 108212; assay: as above
How it was run: as §1

[5] = system: Klebsiella aerogenes DSM 30053; assay: fold change of Histamine concentration vs plate DMSO controls (fold change (ratio)); higher = more amine produced, active = hit call of the paper (significant change in both replicates, either direction)
How it was run: (§2)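 Amine values are fold changes relative to DMSO-only wells on the same plate. They derive from 27 h, 37 °C anaerobic mGAM cultures of four gut bacterial strains in 80 µL wells, dosed at 20 µM final, or 50 µM final for sweeteners. Extraction of the whole culture, LC–triple-quadrupole MS in dynamic MRM mode, external calibration curves and within-batch drift correction were used, with 2 biological replicates averaged.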

[6] = system: Clostridium sporogenes DSM 1664; assay: fold change of Tryptamine concentration vs plate DMSO controls (fold change (ratio)); higher = more amine produced, active = hit call of the paper (significant change in both replicates, either direction)
How it was run: as §2

[7] = system: Ruminococcus gnavus DSM 108212; assay: as above
How it was run: as §2

Escherichia coli IAI1 [8] = assay: fold change of Putrescine concentration vs plate DMSO controls (fold change (ratio)); higher = more amine produced, active = hit call of the paper (significant change in both replicates, either direction)
How it was run: as §2

[9] = system: Klebsiella aerogenes DSM 30053; assay: as above
How it was run: as §2

Escherichia coli IAI1 [10] = assay: fold change of Cadaverine concentration vs plate DMSO controls (fold change (ratio)); higher = more amine produced, active = hit call of the paper (significant change in both replicates, either direction)
How it was run: as §2

[11] = system: Klebsiella aerogenes DSM 30053; assay: as above
How it was run: as §2

[12] = system: Ruminococcus gnavus DSM 108212; assay: fold change of 2-Phenylethylamine concentration vs plate DMSO controls (fold change (ratio)); higher = more amine produced, active = hit call of the paper (significant change in both replicates, either direction)
How it was run: as §2

Structure (SMILES)	growth [1]	growth (Escherichia coli IAI1 [2])	growth [3]	growth [4]	fold change of Histamine concentration [5]	fold change of Tryptamine concentration [6]	fold change of Tryptamine concentration [7]	fold change of Putrescine concentration (Escherichia coli IAI1 [8])	fold change of Putrescine concentration [9]	fold change of Cadaverine concentration (Escherichia coli IAI1 [10])	fold change of Cadaverine concentration [11]	fold change of 2-Phenylethylamine concentration [12]
Cc1ncc([N+](=O)[O-])n1CC(C)O (centres undefined) [Secnidazole] (20 µM)	0	1.07	1.02	0.0442	0.824 (inactive)	0.0346 (active)	0.041 (active)	0.978 (inactive)	1.03 (inactive)	0.987 (inactive)	1.02 (inactive)	0.0431 (active)
Cc1ccc(O)c([C@H](CCN(C(C)C)C(C)C)c2ccccc2)c1 [Tolterodine tartrate] (20 µM)	0.996	1.24	1.04	1.14	0.956 (inactive)	1.01 (inactive)	0.997 (inactive)	1.27 (inactive)	1.01 (inactive)	0.926 (inactive)	1 (inactive)	0.994 (inactive)
CNCCC=C1c2ccccc2C=Cc2ccccc21 [Norcyclobenzaprine] (20 µM)	1.1	1.02	1.01	1.09	0.997 (inactive)	0.985 (inactive)	0.939 (inactive)	1 (inactive)	0.993 (inactive)	1.02 (inactive)	0.994 (inactive)	0.935 (inactive)
CC1CCc2c(N3CCC(O)CC3)c(F)cc3c(=O)c(C(=O)O)cn1c23 (centres undefined) [Nadifloxacin] (20 µM)	0.00717	0.0576	0.316	0.383	0.5 (active)	0.0474 (active)	0.271 (active)	0.763 (inactive)	1.16 (inactive)	0.267 (active)	0.982 (inactive)	0.362 (active)
CC(C(=O)O)c1ccc(-c2ccccc2)c(F)c1 (centres undefined) [Flurbiprofen] (20 µM)	0.961	1	1	1.02	1.07 (inactive)	1.02 (inactive)	0.937 (inactive)	1.06 (inactive)	1.03 (inactive)	1 (inactive)	1.01 (inactive)	0.882 (inactive)
CCCCCN(C)CCC(O)(P(=O)(O)O)P(=O)(O)O [Ibandronate sodium] (20 µM)	1.07	0.989	0.973	0.926	1.04 (inactive)	1.05 (inactive)	0.934 (inactive)	1 (inactive)	1.01 (inactive)	1.03 (inactive)	0.994 (inactive)	0.958 (inactive)
CC(C)(C)NCC(O)COc1cccc2c1CC(O)C(O)C2 (centres undefined) [Nadolol] (20 µM)	1.08	0.986	1.03	0.969	0.981 (inactive)	1.08 (inactive)	1.02 (inactive)	1.06 (inactive)	0.988 (inactive)	1 (inactive)	1 (inactive)	0.971 (inactive)
COC(=O)C1=C(C)NC(C)=C(C(=O)OCCN2CCN(C(c3ccccc3)c3ccccc3)CC2)C1c1cccc([N+](=O)[O-])c1 (centres undefined) [Manidipine Dihydrochloride] (20 µM)	0.816	1.01	1	0.934	1 (inactive)	0.799 (inactive)	0.848 (inactive)	0.983 (inactive)	1 (inactive)	1.01 (inactive)	0.997 (inactive)	0.9 (inactive)
COCCCOc1ccnc(C[S+]([O-])c2nc3ccccc3[nH]2)c1C (centres undefined) [Rabeprazole sodium salt] (20 µM)	1.24	0.993	1.03	1.26	0.965 (inactive)	1.09 (inactive)	1.15 (inactive)	0.886 (inactive)	0.95 (inactive)	0.955 (inactive)	1.03 (inactive)	1.23 (inactive)
C#C[C@]1(OC(C)=O)CC[C@H]2[C@@H]3CCC4=CC(=NO)CC[C@@H]4[C@H]3CC[C@@]21CC (mixture of isomers) [Norgestimate] (20 µM)	1.25	0.998	1.01	0.991	1.01 (inactive)	0.656 (inactive)	0.888 (inactive)	1.05 (inactive)	0.985 (inactive)	1.02 (inactive)	0.993 (inactive)	0.905 (inactive)
CC(=O)Oc1ccccc1C(=O)O [Acetylsalicylic acid] (20 µM)	1.11	0.986	1.04	1.17	0.992 (inactive)	1.03 (inactive)	1.18 (inactive)	0.992 (inactive)	0.998 (inactive)	0.93 (inactive)	1.05 (inactive)	1.18 (inactive)
CN1CCc2c(c3ccccc3n2Cc2ccccc2)C1 [Mebhydroline 1,5-naphtalenedisulfonate] (20 µM)	0.931	0.967	1.04	0.742	1.01 (inactive)	1.05 (inactive)	0.911 (inactive)	0.987 (inactive)	0.991 (inactive)	0.982 (inactive)	1.01 (inactive)	0.898 (inactive)
